{
  "source": "PubChem BioAssay (NCI)",
  "note": "The panel holds about 83,000 compounds, 20% with a hit somewhere; the sample as a whole holds those more often.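 In brief: 96-well plates, 48 h treatment, single concentration, percent growth endpoint.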 Activity calls are given as the source filed them. The calls were made as follows: active = growth percent below 10; inactive = the rest.",
  "data": [
    {"tested_on": "SNB-19 CNS", "assay": "NCI-60 one-dose screen, 48 h (100 = growth as untreated, 0 = no growth, -100 = all killed)", "conditions": "10 µM unless noted", "values": [
      {"compound": "N#Cc1cccc(CN2CCC3=C(C2)C(=O)N(Cc2ccc(Cl)cc2)C2=NCCN23)c1", "growth": "23.7% (inactive)"},
      {"compound": "COc1ccc(Oc2ccc(/C=N/NC(=O)CSc3nc4ccccc4c(=O)n3-c3ccc(Cl)cc3)cc2)cc1", "growth": "61.5% (inactive)"},
      {"compound": "O=C(NNc1nc2cc(F)c(F)cc2n2c(CN3CC4CNCC4C3)ccc12)c1ncccn1", "note": "(stereo unspecified)", "growth": "29.9% (inactive)"},
      {"compound": "COc1cc(/C=C2\\C(=O)Nc3cc(Cl)ccc32)ccc1OCc1ccc(F)cc1", "growth": "104% (inactive)"},
      {"compound": "C#CCOc1ccc(/C=N\\Nc2nc(-c3ccc(C)cc3)cs2)cc1OC", "growth": "95.2% (inactive)"},
      {"compound": "C=CCOc1cccc(/C=C2\\SC(=S)N(C3CC(=O)N(c4ccc(Br)cc4)C3=O)C2=O)c1", "note": "(stereo unspecified)", "growth": "96.5% (inactive)"},
      {"compound": "COc1ccc(S(=O)(=O)NCCCNc2nccc(-c3[nH]c(-c4ccccc4)nc3-c3ccc(Cl)c(O)c3)n2)cc1", "growth": "105% (inactive)"},
      {"compound": "CCn1c2ccccc2c2cc(-n3nncc3-c3ccccc3)ccc21", "growth": "24.1% (inactive)"},
      {"compound": "N#Cc1cccc(CN2CCC3=C(C2)C(=O)N(Cc2ccc(Cl)cc2)C2=NCCCN23)c1", "growth": "21.8% (inactive)"},
      {"compound": "COc1ccc(COc2ccc(/C=C3\\C(=O)Nc4ccccc43)cc2OC)cc1", "growth": "97.3% (inactive)"},
      {"compound": "O=C(NNc1nc2cc(F)ccc2n2c(CN3CC4CNCC4C3)ccc12)c1cnccn1", "note": "(stereo unspecified)", "growth": "33.5% (inactive)"},
      {"compound": "COc1ccc2[nH]cc(-c3csc4nc(-c5ccccc5)cn34)c2c1", "growth": "23.6% (inactive)"},
      {"compound": "COC(=O)C[Se]C(=O)Cc1c(C)n(C(=O)c2ccc(Cl)cc2)c2ccc(OC)cc12", "growth": "31.7% (inactive)"},
      {"compound": "CCOc1ccc(NC2=C(Cl)C(=O)c3nc(C)ccc3C2=O)cc1", "growth": "44.7% (inactive)"},
      {"compound": "COc1cccc(/C=C(/C)c2ccc3cccc(OC)c3[o+]2)c1O", "growth": "95.6% (inactive)"},
      {"compound": "NC(N)=Nc1ccc(Oc2cccc(NC(N)=Nc3ccc(Cl)c(C(F)(F)F)c3)c2)cc1", "growth": "13.9% (inactive)"},
      {"compound": "COc1ccc(CCOc2cc3c(cc2OC)CCN(C(=O)NCc2cocn2)C3c2ccc(C)cc2C)cc1", "note": "(stereo unspecified)", "growth": "22% (inactive)"},
      {"compound": "O=C1C(c2ccccc2)=C(N2CCc3ccccc32)OC1(Cl)Cl", "growth": "84.9% (inactive)"},
      {"compound": "O=C(NNc1nc2cc(F)ccc2n2c(CN3CCCC3)ccc12)c1cnccn1", "growth": "25.2% (inactive)"},
      {"compound": "O=C(NNc1nc2cc(F)cc(F)c2n2cccc12)c1cnccn1", "growth": "25% (inactive)"},
      {"compound": "O=C(O)c1ccc(-n2cc(CNc3cc(F)c(F)c(F)c3)c(-c3ccc(F)cc3)n2)cc1", "growth": "95.3% (inactive)"},
      {"compound": "COc1ccc(NC2=C(Cl)C(=O)c3nc(C)ccc3C2=O)cc1OC", "growth": "94.6% (inactive)"},
      {"compound": "O=C(NNc1nc2cc(F)c(F)cc2n2c(CN3CC4CNCC4C3)ccc12)c1cnccn1", "note": "(stereo unspecified)", "growth": "25.9% (inactive)"},
      {"compound": "C[C@H](CCC(=O)NCc1ccc(C(=O)Nc2ccccc2N)cc1)[C@H]1CC[C@H]2[C@@H]3[C@@H](O)C[C@@H]4C[C@H](O)CC[C@]4(C)[C@H]3CC[C@]12C", "growth": "73.1% (inactive)"},
      {"compound": "CC(=O)c1cc(C(=O)c2ccc(Br)cc2)n2cc(C)cc(C)c12", "growth": "90.5% (inactive)"},
      {"compound": "NC(=O)c1cccc(-n2ccc3cc(NC(=O)Nc4ccc(N5CCOCC5)c(C(F)(F)F)c4)ccc32)n1", "growth": "2.44% (active)"},
      {"compound": "COc1ccc2c(c1)c(CC(=O)[Se]CC(=O)O)c(C)n2C(=O)c1ccc(Cl)cc1", "growth": "40.7% (inactive)"},
      {"compound": "CN(C)CCNC(=O)c1ccc(-c2nc3ccc4[nH]ncc4c3c3c2COCC3)cc1", "growth": "6.94% (active)"},
      {"compound": "COc1ccc2c(c1)c(CC(=O)[Se]CCC#N)c(C)n2C(=O)c1ccc(Cl)cc1", "growth": "-45.2% (active)"},
      {"compound": "CN1CCN(Cc2ccc(NC(=O)c3cncc(C#Cc4cnc5ccc(OCC(C)(C)O)nn45)c3)cc2C(F)(F)F)CC1", "growth": "-8.47% (active)"},
      {"compound": "CNC(=O)c1cc(N2CCc3cc(NC(=O)Nc4ccc(Cl)c(C(F)(F)F)c4)ccc32)ccn1", "growth": "61.4% (inactive)"},
      {"compound": "O=C(CSc1nc2ccccc2c(=O)n1-c1ccc(Cl)cc1)N/N=C/c1ccc(N2CCCCC2)cc1", "growth": "43.2% (inactive)"},
      {"compound": "CCOc1ccc(C(=O)Nc2ncc(Cc3ccc(F)cc3)s2)cc1", "growth": "29.6% (inactive)"},
      {"compound": "Cc1c(Cl)cccc1S(=O)(=O)Nc1ccc2c(c1)C(=O)N(C1CCC(=O)NC1=O)C2=O", "note": "(stereo unspecified)", "growth": "82.9% (inactive)"},
      {"compound": "CC/C(=C/c1cc(OC)ccc1O)c1ccc2cc(OC)ccc2[o+]1", "growth": "47.3% (inactive)"},
      {"compound": "COc1c(N2CC3CCCNC3C2)c(F)cc2c(=O)c(C(=O)N/N=C/c3ccc4c(c3)OCO4)cn(C3CC3)c12", "note": "(stereo unspecified)", "growth": "80.5% (inactive)"},
      {"compound": "CN1CCN(Cc2ccc(NC(=O)c3cncc(C#Cc4cnc5ccc(OCC6(C)COC6)nn45)c3)cc2C(F)(F)F)CC1", "growth": "-86.1% (active)"},
      {"compound": "O=C(NNc1nc2cc(F)c(F)cc2n2cccc12)c1cnccn1", "growth": "31.5% (inactive)"}
    ]},
    {"tested_on": "U251 CNS", "assay": "NCI-60 one-dose screen, 48 h (100 = growth as untreated, 0 = no growth, -100 = all killed)", "conditions": "10 µM unless noted", "values": [
      {"compound": "N#Cc1cccc(CN2CCC3=C(C2)C(=O)N(Cc2ccc(Cl)cc2)C2=NCCN23)c1", "growth": "23.3% (inactive)"},
      {"compound": "COc1ccc(Oc2ccc(/C=N/NC(=O)CSc3nc4ccccc4c(=O)n3-c3ccc(Cl)cc3)cc2)cc1", "growth": "36.5% (inactive)"},
      {"compound": "O=C(NNc1nc2cc(F)c(F)cc2n2c(CN3CC4CNCC4C3)ccc12)c1ncccn1", "note": "(stereo unspecified)", "growth": "17.3% (inactive)"},
      {"compound": "COc1cc(/C=C2\\C(=O)Nc3cc(Cl)ccc32)ccc1OCc1ccc(F)cc1", "growth": "111% (inactive)"},
      {"compound": "C#CCOc1ccc(/C=N\\Nc2nc(-c3ccc(C)cc3)cs2)cc1OC", "growth": "89.3% (inactive)"},
      {"compound": "C=CCOc1cccc(/C=C2\\SC(=S)N(C3CC(=O)N(c4ccc(Br)cc4)C3=O)C2=O)c1", "note": "(stereo unspecified)", "growth": "96.6% (inactive)"},
      {"compound": "COc1ccc(S(=O)(=O)NCCCNc2nccc(-c3[nH]c(-c4ccccc4)nc3-c3ccc(Cl)c(O)c3)n2)cc1", "growth": "83.3% (inactive)"},
      {"compound": "CCn1c2ccccc2c2cc(-n3nncc3-c3ccccc3)ccc21", "growth": "25.1% (inactive)"},
      {"compound": "N#Cc1cccc(CN2CCC3=C(C2)C(=O)N(Cc2ccc(Cl)cc2)C2=NCCCN23)c1", "growth": "23.7% (inactive)"},
      {"compound": "COc1ccc(COc2ccc(/C=C3\\C(=O)Nc4ccccc43)cc2OC)cc1", "growth": "109% (inactive)"},
      {"compound": "O=C(NNc1nc2cc(F)ccc2n2c(CN3CC4CNCC4C3)ccc12)c1cnccn1", "note": "(stereo unspecified)", "growth": "27.2% (inactive)"},
      {"compound": "COc1ccc2[nH]cc(-c3csc4nc(-c5ccccc5)cn34)c2c1", "growth": "13.6% (inactive)"},
      {"compound": "COC(=O)C[Se]C(=O)Cc1c(C)n(C(=O)c2ccc(Cl)cc2)c2ccc(OC)cc12", "growth": "46.2% (inactive)"},
      {"compound": "CCOc1ccc(NC2=C(Cl)C(=O)c3nc(C)ccc3C2=O)cc1", "growth": "15.6% (inactive)"},
      {"compound": "COc1cccc(/C=C(/C)c2ccc3cccc(OC)c3[o+]2)c1O", "growth": "108% (inactive)"},
      {"compound": "NC(N)=Nc1ccc(Oc2cccc(NC(N)=Nc3ccc(Cl)c(C(F)(F)F)c3)c2)cc1", "growth": "23% (inactive)"},
      {"compound": "COc1ccc(CCOc2cc3c(cc2OC)CCN(C(=O)NCc2cocn2)C3c2ccc(C)cc2C)cc1", "note": "(stereo unspecified)", "growth": "5.74% (active)"},
      {"compound": "O=C1C(c2ccccc2)=C(N2CCc3ccccc32)OC1(Cl)Cl", "growth": "85.8% (inactive)"},
      {"compound": "O=C(NNc1nc2cc(F)ccc2n2c(CN3CCCC3)ccc12)c1cnccn1", "growth": "19.8% (inactive)"},
      {"compound": "O=C(NNc1nc2cc(F)cc(F)c2n2cccc12)c1cnccn1", "growth": "16.2% (inactive)"},
      {"compound": "O=C(O)c1ccc(-n2cc(CNc3cc(F)c(F)c(F)c3)c(-c3ccc(F)cc3)n2)cc1", "growth": "97.8% (inactive)"},
      {"compound": "COc1ccc(NC2=C(Cl)C(=O)c3nc(C)ccc3C2=O)cc1OC", "growth": "106% (inactive)"},
      {"compound": "O=C(NNc1nc2cc(F)c(F)cc2n2c(CN3CC4CNCC4C3)ccc12)c1cnccn1", "note": "(stereo unspecified)", "growth": "22.4% (inactive)"},
      {"compound": "C[C@H](CCC(=O)NCc1ccc(C(=O)Nc2ccccc2N)cc1)[C@H]1CC[C@H]2[C@@H]3[C@@H](O)C[C@@H]4C[C@H](O)CC[C@]4(C)[C@H]3CC[C@]12C", "growth": "64.3% (inactive)"},
      {"compound": "CC(=O)c1cc(C(=O)c2ccc(Br)cc2)n2cc(C)cc(C)c12", "growth": "101% (inactive)"},
      {"compound": "NC(=O)c1cccc(-n2ccc3cc(NC(=O)Nc4ccc(N5CCOCC5)c(C(F)(F)F)c4)ccc32)n1", "growth": "0.717% (active)"},
      {"compound": "COc1ccc2c(c1)c(CC(=O)[Se]CC(=O)O)c(C)n2C(=O)c1ccc(Cl)cc1", "growth": "62% (inactive)"},
      {"compound": "CN(C)CCNC(=O)c1ccc(-c2nc3ccc4[nH]ncc4c3c3c2COCC3)cc1", "growth": "5.37% (active)"},
      {"compound": "COc1ccc2c(c1)c(CC(=O)[Se]CCC#N)c(C)n2C(=O)c1ccc(Cl)cc1", "growth": "1.11% (active)"},
      {"compound": "CN1CCN(Cc2ccc(NC(=O)c3cncc(C#Cc4cnc5ccc(OCC(C)(C)O)nn45)c3)cc2C(F)(F)F)CC1", "growth": "-59.3% (active)"},
      {"compound": "CNC(=O)c1cc(N2CCc3cc(NC(=O)Nc4ccc(Cl)c(C(F)(F)F)c4)ccc32)ccn1", "growth": "52.4% (inactive)"},
      {"compound": "O=C(CSc1nc2ccccc2c(=O)n1-c1ccc(Cl)cc1)N/N=C/c1ccc(N2CCCCC2)cc1", "growth": "50.6% (inactive)"},
      {"compound": "CCOc1ccc(C(=O)Nc2ncc(Cc3ccc(F)cc3)s2)cc1", "growth": "16% (inactive)"},
      {"compound": "Cc1c(Cl)cccc1S(=O)(=O)Nc1ccc2c(c1)C(=O)N(C1CCC(=O)NC1=O)C2=O", "note": "(stereo unspecified)", "growth": "95.6% (inactive)"},
      {"compound": "CC/C(=C/c1cc(OC)ccc1O)c1ccc2cc(OC)ccc2[o+]1", "growth": "66.5% (inactive)"},
      {"compound": "COc1c(N2CC3CCCNC3C2)c(F)cc2c(=O)c(C(=O)N/N=C/c3ccc4c(c3)OCO4)cn(C3CC3)c12", "note": "(stereo unspecified)", "growth": "12.4% (inactive)"},
      {"compound": "CN1CCN(Cc2ccc(NC(=O)c3cncc(C#Cc4cnc5ccc(OCC6(C)COC6)nn45)c3)cc2C(F)(F)F)CC1", "growth": "-62% (active)"},
      {"compound": "O=C(NNc1nc2cc(F)c(F)cc2n2cccc12)c1cnccn1", "growth": "26.4% (inactive)"}
    ]}
  ]
}
